Screening data: PubChem BioAssay, several laboratories
Sampled rows, rich in hits. Any-hit rate of the full collection: about 2.3%.
KLK7 zymogen act = activators of human kallikrein-7 zymogen; P49862; purified proKLK7, EDANS-DABCYL substrate fluorescence; 100% is mature enzyme control, 0% vehicle; activation, % at 7 µM; 370,000 compounds, 0.9% hits;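 active means activation above the mean of all tested compounds plus 3 SD, computed per campaign excluding outliers beyond control limits, cut at about 13% in these data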
Target sequence (P49862 whole entry, looked up): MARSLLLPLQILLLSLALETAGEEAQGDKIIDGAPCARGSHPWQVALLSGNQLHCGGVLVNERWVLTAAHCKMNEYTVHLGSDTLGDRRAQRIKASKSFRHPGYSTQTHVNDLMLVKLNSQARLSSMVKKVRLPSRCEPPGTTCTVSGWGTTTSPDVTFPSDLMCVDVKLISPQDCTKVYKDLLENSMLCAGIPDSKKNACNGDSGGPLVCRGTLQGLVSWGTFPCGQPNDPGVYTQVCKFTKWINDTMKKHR
V-ATPase pHluor = alters yeast V-ATPase proton transport; response, % at 10 µM; AID 504577; S. cerevisiae, pHLuorin cytosolic pH fluorescence; 350,000 compounds, 0.37% hits; in the data active means response mostly above about 7.3%, no sharp cut-off; inactive means mostly below about 5.4%; further: actives read high
ADAM17 inh = inhibitors of human ADAM17; P78536; recombinant ADAM17, EDANS/DABCYL FRET peptide cleavage; inhibition, % at 6.95 µM; 370,000 compounds, 0.83% hits; AID 720648;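 active means inhibition above the mean of compounds lying between control limits plus 3 SD, set per campaign, cut at about 8.5% in these data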
ADAM10 inh = inhibitors of human ADAM10; O14672; recombinant ADAM10, EDANS/DABCYL FRET peptide cleavage, 3 h; inhibition, % at 7 µM; 370,000 compounds, 0.62% hits;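 active means inhibition above a per-campaign cutoff equal to the mean of compounds falling between control-based bounds plus 3 SD, cut at about 20% in these data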
Hits are given with their value; - = inactive; . = no result shown.

SMILES	KLK7 zymogen act	V-ATPase pHluor	ADAM17 inh	ADAM10 inh
COc1ccc(NC(C)=O)cc1NC(=O)CN1CCN(S(=O)(=O)c2ccc(C(C)C)cc2)CC1	-	18.8	-	-
CCOc1ccc(C(=O)NCC(=O)OCc2c(C)noc2C)cc1OCC	-	13.1	-	-
O=C(CNC(=O)c1sc2ccccc2c1Cl)NCc1ccc(F)cc1	-	17.9	-	-
COc1ccc(S(=O)(=O)N2CCCN(CC(=O)Nc3cc(NC(C)=O)ccc3OC)CC2)cc1	-	-	-	-
CC[C@]1(c2ccccc2)C(=O)N(C(=O)OC)N1C(=O)OC	-	-	10.4	-
COc1ccc(C(=O)Nc2ccccc2C(=O)NCc2ccco2)cc1OC	-	-	-	-
CCOC(=O)[C@@H]1CSCCS(=O)(=O)N1C(=O)[C@H](CCSC)NC(=O)OC(C)(C)C	-	.	-	-
CC(C)(N[C@@H](Cc1ccccc1)C(=O)NCC(c1ccccc1)c1ccccc1)C(=O)NC1CCCCC1	.	.	-	-
O=C(NC1CCN(Cc2ccccc2)C1)c1cccc(S(=O)(=O)N2CCOCC2)c1 (stereo unspecified)	-	-	-	-
CCCCc1nc2cc(C(=O)N(C)CCc3cn[nH]c3)ccc2o1	-	14.7	-	-
O=C(C1=C[C@H](c2csc3ccccc23)C[C@H](OCc2ccc(CO)cc2)O1)N1CCN(Cc2ccc3c(c2)OCO3)CC1	-	-	-	21.5
CCSc1n[nH]c(=O)n1C	-	.	-	-
COc1cc(NC(=O)c2cccs2)c(OC)cc1NC(=O)CCC(=O)Nc1ccc2ncccc2c1	67.6	-	-	-
O=C(O)CSc1c(-c2ccccc2)[nH]c2ccccc12	-	17.1	-	-
COc1ccc(C(=O)NCc2ccc(C)cc2)cc1S(=O)(=O)N1CCCc2ccccc21	-	-	18.1	-
Cc1ccc(NC(=O)CN(C)Cc2ccc(Cl)cc2)cc1	-	-	8.8	-
O=C(Nc1nc(Cc2ccccc2)c(Cc2ccccc2)n1Cc1ccccc1)c1ccccc1	-	.	-	-
CCOC(=O)COc1ccc(/C=C/[N+](=O)[O-])c(OCC(=O)OCC)c1	-	-	9.1	-
COc1ccc2c(CC(=O)Nc3ccc(OC)c(S(=O)(=O)N4CCOCC4)c3)coc2c1	-	-	-	-
COc1ccc(S(=O)(=O)N2CCC(O)(c3ccc(Cl)cc3)CC2)cc1OC	-	17.1	-	-
Cc1cc(C)c2sc(NNC(=O)c3ccc(S(=O)(=O)N4CCc5ccccc5C4)cc3)nc2c1	-	-	10.8	-
Cc1ccccc1C(=O)N/N=C/c1ccc([N+](=O)[O-])s1	-	-	-	-
CC1CCN(CCCn2c(=S)[nH]c3ccc(N4CCOCC4)cc3c2=O)CC1	52.6	-	-	-
CCCCC1(C)NC(=O)c2c(C)sc(C(=O)OCC)c2N1 (stereo unspecified)	-	-	-	-
C[C@H](CO)N1C[C@H](C)[C@H](CN(C)C(=O)Nc2cccc3ccccc23)Oc2ncc(Br)cc2C1=O	-	.	-	-
SMILES	KLK7 zymogen act	V-ATPase pHluor	ADAM17 inh	ADAM10 inh
C[C@@H](c1ccccc1)N1C[C@H](COCc2ccccc2)Oc2cc(N3CCC[C@H]3C(N)=O)ccc2S1(=O)=O	-	.	-	-
CCN(CC)C(=O)[C@H]1C[C@@H]2[C@H](C[C@@H](c3ccccc3)[C@H]1C)N(c1ccc(F)cc1)C(=O)N2CCCOc1ccccc1	-	.	-	-
Cc1cc2oc(=O)c(CC(=O)NCCCO)c(C)c2c2occ(C(C)(C)C)c12	-	-	-	-
C=CC[C@@H](Cc1ccc(F)cc1)C(=O)OC[C@@H]1CCCN1C(=O)[C@H](CC=C)CC(=O)N[C@H](CO)Cc1ccccc1	-	-	14.9	-
CCOC(=O)/C(C#N)=C/Nc1cc(OC)ccc1OC	-	-	-	-
O=C(CN(c1cccc(C(F)(F)F)c1)S(=O)(=O)c1ccc(Cl)c([N+](=O)[O-])c1)NCc1ccc(F)cc1	-	-	-	20.1
CC(C)C[C@H](NC(=O)c1nc[nH]c1C(=O)N[C@@H](CC(C)C)C(=O)OC(C)(C)C)C(=O)OC(C)(C)C	-	-	9.5	-
CCN1CCN(C2=CC3=CC(=C(C#N)C#N)CCC3CC2)CC1 (stereo unspecified)	.	28.4	.	.
CCCCNC(=O)C[C@H]1C[C@@]2(C(=O)OC)C(=C[C@H](C(C)(C)C)O[C@@H]2C)N(Cc2ccccc2)C1=O	-	.	-	-
COc1ccc(-c2csc(NC(=O)C3CCCCN3S(=O)(=O)c3ccccc3)n2)cc1 (stereo unspecified)	-	-	10.2	-
COc1ccccc1-c1nnc(NC(=O)C(C)C)s1	-	8.0	-	-
COc1ccc(S[C@]2(C(=O)N3CCCC3)CC(=O)N[C@@H]2c2ccc(OC)cc2)cc1	-	.	-	-
